# Laboratory results published in article PMC7862700, “An all-to-all approach to the identification of sequence-specific readers for epigenetic DNA modifications on cytosine”.
# What was measured:
# Experiment in all cases: DAPPL (digital affinity profiling via proximity ligation, sequencing); 10 mM Tris-HCl pH 7.5, 50 mM NaCl, 1 mM DTT, 4% glycerol, room temperature, 30 min; GST-TFs on glutathione beads, 16-mer random dsDNA library, 0.1% formaldehyde crosslink after washing; high values mean tight binding
# [1] = molecular target: T1, GABPA (Homo sapiens, UniProt Q06546 1-454); details: protein: recombinant; tags: N-terminal GST; dsDNA, one strand shown
# T1 sequence: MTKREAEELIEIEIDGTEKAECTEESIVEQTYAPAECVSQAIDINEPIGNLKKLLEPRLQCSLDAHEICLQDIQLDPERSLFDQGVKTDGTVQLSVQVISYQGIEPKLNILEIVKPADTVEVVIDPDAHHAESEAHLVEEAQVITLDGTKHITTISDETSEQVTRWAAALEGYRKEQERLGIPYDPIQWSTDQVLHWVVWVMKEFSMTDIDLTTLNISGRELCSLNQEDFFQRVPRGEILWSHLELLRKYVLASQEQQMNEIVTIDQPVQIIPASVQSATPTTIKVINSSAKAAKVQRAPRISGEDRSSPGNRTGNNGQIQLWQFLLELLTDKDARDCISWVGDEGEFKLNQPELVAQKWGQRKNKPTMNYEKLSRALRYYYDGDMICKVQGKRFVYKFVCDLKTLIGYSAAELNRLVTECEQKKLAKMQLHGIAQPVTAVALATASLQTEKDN
# How it was run: (§1)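 Yeast served to express human transcription factors as GST fusions, which were then captured on glutathione beads and labelled with DNA barcodes. Pooled with a tag-only sample, they were incubated with 200 nmole of a 16-mer random double-stranded DNA library for 30 min at room temperature in Tris/NaCl/DTT/glycerol buffer, washed, crosslinked with 0.1% formaldehyde, ligated by proximity, amplified by PCR and sequenced. Dividing each hexamer's read frequency for a factor by its frequency for the tag-only sample gives the binding signal.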
# [2] = molecular target: T2, ERG (Homo sapiens, UniProt P11308 1-479); details: protein: recombinant; tags: N-terminal GST; dsDNA, one strand shown
# T2 sequence: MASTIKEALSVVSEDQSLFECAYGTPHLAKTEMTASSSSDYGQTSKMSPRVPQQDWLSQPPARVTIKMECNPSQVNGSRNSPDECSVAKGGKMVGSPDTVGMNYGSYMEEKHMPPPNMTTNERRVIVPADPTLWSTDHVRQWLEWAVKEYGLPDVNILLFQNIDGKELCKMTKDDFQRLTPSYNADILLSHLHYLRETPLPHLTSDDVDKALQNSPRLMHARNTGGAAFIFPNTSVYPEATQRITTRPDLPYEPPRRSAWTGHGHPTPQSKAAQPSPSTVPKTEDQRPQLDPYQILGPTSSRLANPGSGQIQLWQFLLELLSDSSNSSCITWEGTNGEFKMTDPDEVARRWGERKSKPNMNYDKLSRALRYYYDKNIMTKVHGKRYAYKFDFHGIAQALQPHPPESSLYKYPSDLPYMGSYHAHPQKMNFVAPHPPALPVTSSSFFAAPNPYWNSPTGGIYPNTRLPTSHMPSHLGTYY
# How it was run: as §1
# [3] = molecular target: T3, FEV (Homo sapiens, UniProt Q99581 1-238); details: protein: recombinant; tags: N-terminal GST; dsDNA, one strand shown
# T3 sequence: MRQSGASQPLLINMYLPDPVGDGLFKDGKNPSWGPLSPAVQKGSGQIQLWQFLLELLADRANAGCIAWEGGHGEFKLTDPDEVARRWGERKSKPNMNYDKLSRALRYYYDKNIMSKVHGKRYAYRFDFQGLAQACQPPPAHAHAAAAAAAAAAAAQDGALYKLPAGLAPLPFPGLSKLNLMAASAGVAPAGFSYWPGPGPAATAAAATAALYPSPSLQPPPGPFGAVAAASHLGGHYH
# How it was run: as §1
# [4] = molecular target: HSF1 (Homo sapiens, UniProt Q00613 1-529); details: protein: recombinant; tags: N-terminal GST; chain copies: 3; dsDNA, one strand shown
# Sequence of HSF1 (Q00613 whole entry): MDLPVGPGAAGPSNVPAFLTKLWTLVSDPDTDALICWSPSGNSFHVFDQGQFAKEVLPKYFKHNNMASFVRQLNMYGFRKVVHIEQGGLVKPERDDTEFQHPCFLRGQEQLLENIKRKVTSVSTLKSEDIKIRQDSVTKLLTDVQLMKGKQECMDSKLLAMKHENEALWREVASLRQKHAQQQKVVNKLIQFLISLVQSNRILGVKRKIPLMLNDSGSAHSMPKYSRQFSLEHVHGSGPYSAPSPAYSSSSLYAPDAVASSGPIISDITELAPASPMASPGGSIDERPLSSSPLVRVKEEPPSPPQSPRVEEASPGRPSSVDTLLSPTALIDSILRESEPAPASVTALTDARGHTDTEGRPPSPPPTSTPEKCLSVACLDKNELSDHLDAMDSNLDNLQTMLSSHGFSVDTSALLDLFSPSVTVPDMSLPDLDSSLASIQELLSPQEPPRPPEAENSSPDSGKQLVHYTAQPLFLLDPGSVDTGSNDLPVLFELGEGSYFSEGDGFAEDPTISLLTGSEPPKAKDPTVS
# How it was run: as §1
# [5] = molecular target: T4, SPIC (Homo sapiens, UniProt Q8N5J4 1-248); details: protein: recombinant; tags: N-terminal GST; dsDNA, one strand shown
# T4 sequence: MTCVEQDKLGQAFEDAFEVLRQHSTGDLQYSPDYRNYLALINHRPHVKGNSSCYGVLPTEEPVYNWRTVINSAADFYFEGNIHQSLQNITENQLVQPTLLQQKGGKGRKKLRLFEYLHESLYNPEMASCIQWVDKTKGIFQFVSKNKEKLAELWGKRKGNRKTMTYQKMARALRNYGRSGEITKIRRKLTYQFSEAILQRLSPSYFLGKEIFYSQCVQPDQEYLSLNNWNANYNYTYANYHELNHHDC
# How it was run: as §1
# [6] = molecular target: CRX (Homo sapiens, UniProt O43186 1-299); details: protein: recombinant; tags: N-terminal GST; dsDNA, one strand shown
# Sequence of CRX (O43186 whole entry): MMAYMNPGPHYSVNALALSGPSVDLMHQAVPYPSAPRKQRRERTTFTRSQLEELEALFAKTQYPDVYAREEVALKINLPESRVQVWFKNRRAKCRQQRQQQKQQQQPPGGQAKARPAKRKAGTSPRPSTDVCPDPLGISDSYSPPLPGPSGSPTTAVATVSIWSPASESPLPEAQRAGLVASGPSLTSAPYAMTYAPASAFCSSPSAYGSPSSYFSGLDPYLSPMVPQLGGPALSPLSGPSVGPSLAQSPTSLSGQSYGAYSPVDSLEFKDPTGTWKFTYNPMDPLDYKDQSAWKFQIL
# How it was run: as §1
# [7] = molecular target: ETV1 (Homo sapiens, UniProt P50549 1-477); details: protein: recombinant; tags: N-terminal GST; dsDNA, one strand shown
# Sequence of ETV1 (P50549 whole entry): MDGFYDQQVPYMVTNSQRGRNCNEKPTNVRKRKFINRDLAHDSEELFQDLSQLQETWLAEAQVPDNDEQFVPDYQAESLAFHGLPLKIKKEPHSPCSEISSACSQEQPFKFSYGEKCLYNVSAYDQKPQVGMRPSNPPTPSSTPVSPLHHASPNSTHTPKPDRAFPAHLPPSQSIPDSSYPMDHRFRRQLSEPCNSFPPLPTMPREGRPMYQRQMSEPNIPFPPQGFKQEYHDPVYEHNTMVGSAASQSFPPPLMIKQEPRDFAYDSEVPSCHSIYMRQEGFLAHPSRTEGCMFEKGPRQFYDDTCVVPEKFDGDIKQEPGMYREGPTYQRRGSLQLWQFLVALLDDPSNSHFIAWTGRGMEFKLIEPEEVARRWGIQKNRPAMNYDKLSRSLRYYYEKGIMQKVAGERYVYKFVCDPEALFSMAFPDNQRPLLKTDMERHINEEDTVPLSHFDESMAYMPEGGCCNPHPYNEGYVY
# How it was run: as §1
# [8] = molecular target: T5, ERF (Homo sapiens, UniProt P50548 1-548); details: protein: recombinant; tags: N-terminal GST; dsDNA, one strand shown
# T5 sequence: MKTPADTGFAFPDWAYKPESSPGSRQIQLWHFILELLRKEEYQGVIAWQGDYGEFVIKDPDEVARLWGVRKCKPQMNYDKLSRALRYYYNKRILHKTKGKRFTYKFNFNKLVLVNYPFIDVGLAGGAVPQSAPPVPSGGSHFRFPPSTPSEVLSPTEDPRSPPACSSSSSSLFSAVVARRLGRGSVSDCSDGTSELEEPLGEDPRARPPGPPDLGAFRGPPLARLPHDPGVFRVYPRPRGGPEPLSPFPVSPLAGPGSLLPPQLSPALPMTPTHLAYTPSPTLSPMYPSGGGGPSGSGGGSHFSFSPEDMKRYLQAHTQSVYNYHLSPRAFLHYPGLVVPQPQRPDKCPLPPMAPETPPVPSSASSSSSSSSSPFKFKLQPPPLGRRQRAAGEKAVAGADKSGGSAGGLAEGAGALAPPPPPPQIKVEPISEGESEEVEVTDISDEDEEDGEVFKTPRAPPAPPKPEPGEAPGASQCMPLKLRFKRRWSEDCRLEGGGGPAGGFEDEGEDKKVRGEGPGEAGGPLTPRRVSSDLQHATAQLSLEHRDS
# How it was run: as §1
# [9] = molecular target: T6, ETV3L (Homo sapiens, UniProt Q6ZN32 1-361); details: protein: recombinant; tags: N-terminal GST; dsDNA, one strand shown
# T6 sequence: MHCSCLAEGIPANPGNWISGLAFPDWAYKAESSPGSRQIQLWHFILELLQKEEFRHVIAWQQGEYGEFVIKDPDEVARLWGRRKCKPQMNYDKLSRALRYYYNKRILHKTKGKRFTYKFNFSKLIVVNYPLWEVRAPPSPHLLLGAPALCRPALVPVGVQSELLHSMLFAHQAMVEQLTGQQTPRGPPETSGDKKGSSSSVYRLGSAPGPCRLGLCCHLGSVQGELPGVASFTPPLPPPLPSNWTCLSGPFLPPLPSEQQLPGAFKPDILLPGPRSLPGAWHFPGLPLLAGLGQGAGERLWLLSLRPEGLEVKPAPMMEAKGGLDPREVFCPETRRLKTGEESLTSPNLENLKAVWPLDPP
# How it was run: as §1
# [10] = molecular target: T7, ETS2 (Homo sapiens, UniProt P15036 1-469); details: protein: recombinant; tags: N-terminal GST; dsDNA, one strand shown
# T7 sequence: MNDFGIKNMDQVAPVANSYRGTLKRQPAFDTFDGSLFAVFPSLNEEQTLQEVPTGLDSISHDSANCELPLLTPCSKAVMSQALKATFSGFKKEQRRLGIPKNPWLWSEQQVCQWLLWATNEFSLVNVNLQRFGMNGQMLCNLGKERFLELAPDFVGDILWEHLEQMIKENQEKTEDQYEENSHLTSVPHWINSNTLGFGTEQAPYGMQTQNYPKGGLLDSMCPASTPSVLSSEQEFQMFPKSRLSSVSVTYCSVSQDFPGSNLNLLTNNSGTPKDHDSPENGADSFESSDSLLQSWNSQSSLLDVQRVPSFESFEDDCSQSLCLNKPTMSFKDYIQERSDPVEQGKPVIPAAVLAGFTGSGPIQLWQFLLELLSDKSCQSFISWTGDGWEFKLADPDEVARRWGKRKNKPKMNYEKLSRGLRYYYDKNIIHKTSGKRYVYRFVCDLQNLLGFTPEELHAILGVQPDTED
# How it was run: as §1
# [11] = molecular target: T8, ETV7 (Homo sapiens, UniProt Q9Y603 1-341); details: protein: recombinant; tags: N-terminal GST; dsDNA, one strand shown
# T8 sequence: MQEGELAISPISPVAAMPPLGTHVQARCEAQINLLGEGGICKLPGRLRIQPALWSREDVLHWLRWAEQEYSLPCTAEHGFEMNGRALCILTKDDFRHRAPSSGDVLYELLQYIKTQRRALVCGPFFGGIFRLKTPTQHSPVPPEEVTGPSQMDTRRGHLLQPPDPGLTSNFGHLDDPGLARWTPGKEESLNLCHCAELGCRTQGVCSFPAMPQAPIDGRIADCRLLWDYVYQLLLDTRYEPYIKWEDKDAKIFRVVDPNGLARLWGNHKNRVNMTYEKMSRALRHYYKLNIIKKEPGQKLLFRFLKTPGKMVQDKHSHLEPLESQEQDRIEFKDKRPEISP
# How it was run: as §1
sequence,measurement,setting,value
TTAGGC,binding signal,[1],"1.02 fold enrichment (6-mer frequency, TF over GST control)"
same,binding signal,[2],"1.03 fold enrichment (6-mer frequency, TF over GST control)"
same,binding signal,[3],"1 fold enrichment (6-mer frequency, TF over GST control)"
same,binding signal,[4],"1.37 fold enrichment (6-mer frequency, TF over GST control)"
same,binding signal,[5],"1.08 fold enrichment (6-mer frequency, TF over GST control)"
same,binding signal,[6],"2.06 fold enrichment (6-mer frequency, TF over GST control)"
same,binding signal,[7],"1.03 fold enrichment (6-mer frequency, TF over GST control)"
same,binding signal,[8],"1.02 fold enrichment (6-mer frequency, TF over GST control)"
same,binding signal,[9],"1.01 fold enrichment (6-mer frequency, TF over GST control)"
same,binding signal,[10],"1.01 fold enrichment (6-mer frequency, TF over GST control)"
same,binding signal,[11],"1.16 fold enrichment (6-mer frequency, TF over GST control)"
